# Article PMC4336329 (PLoS ONE, 2015)
# Out of some 310,000 compounds screened, about 14,000 (4.5%) showed an effect of 50% or more. Effects have a minus sign here. The sample holds strong results, similar compounds and a random draw of the others, so the mix is not that of the screen.
# Biological target: human ether-à-go-go-related gene (hERG) potassium channel (human, UniProt Q12809)
# Assay: primary screen, population patch clamp on CHO cells stably expressing hERG; higher = less effect of the substance
# 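Also: peak tail current of the secondary pulse compared with the same well before compound.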
# Sequence of human ether-à-go-go-related gene (hERG) potassium channel (Q12809 whole entry, looked up): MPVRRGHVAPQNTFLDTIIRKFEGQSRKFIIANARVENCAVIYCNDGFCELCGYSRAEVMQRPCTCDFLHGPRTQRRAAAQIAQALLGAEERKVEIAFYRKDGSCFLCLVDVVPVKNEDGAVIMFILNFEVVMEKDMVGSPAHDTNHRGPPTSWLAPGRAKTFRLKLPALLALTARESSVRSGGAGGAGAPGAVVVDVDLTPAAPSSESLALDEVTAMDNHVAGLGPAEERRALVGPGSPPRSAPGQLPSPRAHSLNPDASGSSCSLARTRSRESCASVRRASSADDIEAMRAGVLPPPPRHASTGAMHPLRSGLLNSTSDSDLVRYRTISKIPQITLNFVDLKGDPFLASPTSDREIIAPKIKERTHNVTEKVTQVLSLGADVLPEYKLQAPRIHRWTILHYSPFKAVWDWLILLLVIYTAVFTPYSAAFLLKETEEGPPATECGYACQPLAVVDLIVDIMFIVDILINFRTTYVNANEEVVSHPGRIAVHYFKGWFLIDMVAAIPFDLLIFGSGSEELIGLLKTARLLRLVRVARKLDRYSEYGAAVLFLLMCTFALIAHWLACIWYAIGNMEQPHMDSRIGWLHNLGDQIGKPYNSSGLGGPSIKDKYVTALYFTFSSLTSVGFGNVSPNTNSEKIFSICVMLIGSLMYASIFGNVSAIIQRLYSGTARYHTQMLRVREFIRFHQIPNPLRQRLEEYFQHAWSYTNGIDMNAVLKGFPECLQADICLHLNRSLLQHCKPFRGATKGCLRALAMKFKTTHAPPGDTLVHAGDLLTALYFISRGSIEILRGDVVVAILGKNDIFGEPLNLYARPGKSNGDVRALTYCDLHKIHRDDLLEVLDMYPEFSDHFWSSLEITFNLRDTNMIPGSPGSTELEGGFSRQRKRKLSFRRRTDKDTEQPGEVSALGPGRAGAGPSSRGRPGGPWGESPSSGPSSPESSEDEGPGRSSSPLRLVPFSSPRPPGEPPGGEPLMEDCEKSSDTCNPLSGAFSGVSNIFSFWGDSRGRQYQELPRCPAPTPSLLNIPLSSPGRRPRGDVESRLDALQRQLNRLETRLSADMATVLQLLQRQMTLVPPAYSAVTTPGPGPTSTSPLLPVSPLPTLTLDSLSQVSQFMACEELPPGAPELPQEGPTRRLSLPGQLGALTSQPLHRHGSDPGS
row,Structure (SMILES),"hERG current change (%, negative = inhibition) at 10uM [%]"
1,N#Cc1cc2ccccc2nc1SCC(=O)NC1CC1,4.58
2,CC1Cc2nc(SCC(=O)Nc3nccs3)n(Cc3ccccc3)c(=O)c2S1 (stereo not drawn),2.84
3,CC(Sc1ccccc1)C(=O)N(CCC#N)Cc1cccnc1 (stereo not drawn),6.64
4,Cc1ccc(-c2cc(C(=O)O)c3cc(Br)ccc3n2)s1,16.7
5,CN(C)C(=O)c1cc(Cl)ccc1Sc1cc(Cl)ccc1Cl,-6.03
6,O=C1C2Sc3[nH]c(=O)sc3C(c3ccccc3)C2C(=O)N1c1ccccc1 (stereo not drawn),-2.84
7,O=C(CN(c1cccc([N+](=O)[O-])c1)S(=O)(=O)c1ccccc1)NCc1cccnc1,-42.2
8,CC1(CCc2ccccc2)NC(=O)N(CC(=O)N2CC(=O)Nc3ccccc32)C1=O (stereo not drawn),7.19
9,CCCN1CCC(=O)N([C@H](COc2ccccc2)CC(C)C)CC1,-81.9
10,Cc1ccc(-c2cnc(NCc3cc4c(cc3[N+](=O)[O-])OCO4)n2C)cc1C,-48.6
11,COc1cccc(CNC(=O)C2CCN(Cc3cnn(-c4ccccc4)c3-n3cccc3)CC2)c1,-71.3
12,CN(CCOc1cccc2ccccc12)Cc1ccccc1.O=C(O)C(=O)O,0.659
13,COc1cc(OC)c2c(C)cc(=O)oc2c1,15.4
14,O=C(CSc1nnc(-c2cccs2)n1-c1ccccc1)Nc1ccccc1,-44.3
15,CCCn1cc(CN2CCC(n3nccc3NC(=O)c3ccccc3)CC2)c(C)n1,-11
16,O=C(Nc1sc2c(c1C(=O)O)CCCCC2)c1ccccc1,67.4
17,CCN(CC)C(=O)C1CCCN(C(=O)Nc2ccc(NC(=O)N3CCCC(C(=O)N(CC)CC)C3)cc2)C1 (stereo not drawn),-11.5
18,COc1ccc(OC)c(COC(=O)c2cc([N+](=O)[O-])ccc2N2CCOCC2)c1,-18
19,O=C(NCCc1ccccc1)c1ccc(CS(=O)Cc2ccc(Cl)cc2)o1 (stereo not drawn),-58.8
20,CC(C)(C)NCC(O)COc1ccccc1C(=O)CCc1ccccc1.Cl (stereo not drawn),-69.9
21,COc1ccccc1-n1c(=O)c2c3c(sc2n2c(SC(C)C)nnc12)CCC3,-4.22
22,CC(=O)c1ccc(OC(=O)C2CC(=O)N(c3cccc(C)c3)C2)cc1 (stereo not drawn),-1.85
23,Cc1ccc(-n2cc(CN3CCC(CO)(Cc4ccccc4)CC3)cn2)cc1,-65.1
24,ON1C2CCCCC2N(O)C1c1ccccc1 (stereo not drawn),13.2
25,CC(Sc1ccc(S(=O)(=O)N2CCOCC2)cn1)C(=O)Nc1ccc(Cl)cc1Cl (stereo not drawn),-56.1
26,CCN(CC)CCN(C(=O)c1ccc(C(=O)c2ccccc2)cc1)c1nc2cc3c(cc2s1)OCO3.Cl,-43.8
27,CCOC(=O)c1sc2c(c1C)c(=O)n(CCO)c(=O)n2Cc1ccccc1,4.88
